Screening results (PubChem BioAssay)
Shown are actives, neighbours in structure and some others; about 4.6% of the full set was active somewhere.
D1 potentiator – human D1 dopamine receptor positive modulation | P21728 | HEK293 TREx D1 cells, calcium flux, dopamine EC20 potentiation | potentiation, % at 10 µM | 360,000 tested, 0.036% active | AID 504651; in the data active means potentiation above about 30%; further: 0% is about no effect
D1 antag – antagonists of human D1 dopamine receptor; P21728; HEK293 TREx D1 cells, calcium flux, dopamine EC80; active compounds read low; activity change, negative = inhibition, % at 10 µM; 360,000 tested, 3.2% active; AID 504652; in the data active means activity change below about -30%; further: on the % scale 0 is the no-effect control and ±100 the full control effect
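Using tetracycline-induced force-coupled D1 Hek293 cells and a calcium dye, signals were followed for 180 s after compound, then for 180 s after EC80 dopamine, to detect inhibitors.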
TRHR enhancer – TRH receptor (human) allosteric enhancement. P34981. 360,000 tested, 0.66% active. enhancement, % at 2 µM. AID 493056. TRHR cells, fluo-8 calcium fluorescence, EC20 TRH enhancement; in the data active means enhancement above about 30%; further: 0% is about no effect
Target sequence (P34981 whole entry, looked up): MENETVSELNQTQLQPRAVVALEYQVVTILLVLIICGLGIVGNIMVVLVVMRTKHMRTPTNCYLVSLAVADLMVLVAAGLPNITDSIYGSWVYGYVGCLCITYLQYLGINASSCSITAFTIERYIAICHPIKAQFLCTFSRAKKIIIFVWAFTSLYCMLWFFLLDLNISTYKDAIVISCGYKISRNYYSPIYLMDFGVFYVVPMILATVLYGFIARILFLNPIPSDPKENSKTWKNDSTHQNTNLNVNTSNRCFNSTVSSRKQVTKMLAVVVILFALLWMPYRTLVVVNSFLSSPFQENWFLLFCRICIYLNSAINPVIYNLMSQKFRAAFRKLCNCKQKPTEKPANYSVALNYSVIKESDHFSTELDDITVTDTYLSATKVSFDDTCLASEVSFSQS
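Enhancer read-out: after compound pinning and an initial kinetic agonist-mode read, an EC20 of TRH (10 nM final) was injected and fluo-8 calcium signal (Ex 480/Em 530) followed at 1 s/cycle for 100 cycles in TRHR-expressing cells.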
D1 agonist – agonists of human D1 dopamine receptor | P21728 | HEK293 T-REx D1 cells, calcium flux, agonist mode | activation, % at 2 µM | 360,000 tested, 1% active | AID 504660; further: 0% is about no effect
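Agonism was scored from calcium flux recorded over 180 s (1 read/s) after pintool compound addition, following a 10-cycle baseline. Cells were inducible force-coupled HEK293 TREx D1, plated overnight at 30 C and loaded with no-wash calcium dye.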
TRHR ag – activates the human TRH receptor; P34981; TRHR cells, calcium flux fluo-8, FDSS agonist mode; activation, % at 2 µM; 360,000 tested, 0.18% active; further: 0% is about no effect
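TRHR-expressing cells, plated overnight in medium with 10% serum, were loaded with fluo-8 calcium dye at room temperature. After a 10 s baseline, library compound was pin-added and calcium release was recorded kinetically (ex 480/em 530) as agonist response.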
Starred values were filed as active, the others as inactive. Unless noted, no stated cut-off is given here; in the data, active means activation above about 30%; inactive means the rest.

SMILES	D1 potentiator	D1 antag	TRHR enhancer	D1 agonist	TRHR ag
CN1CCCN(C(=O)CC(c2ccccc2)c2ccccc2)CC1	-4	8	-1	0	-1
Cc1cc(C)c(Nc2nn3c(=O)c4cc5c(cc4nc3s2)OCO5)c(C)c1	4	31	3	2	0
CCN(CC(=O)Nc1ccc(C(=O)Nc2ccc(OC)cc2)cc1)Cc1nc2ccccc2c(=O)[nH]1	6	-44*	1	4	-2
CC(=O)OCC1O[C@@H](O[C@@H]2C[C@H]3C(C)(C)[C@H](OC(C)=O)CC[C@]3(C)[C@H]3CC[C@]45C[C@]4(CC[C@H]5[C@@H](C)C[C@@H](O)[C@H](O)C(C)(C)O)[C@@]32C)[C@H](O)[C@@H](O)[C@@H]1O (stereo partly specified)	19	14	10	334*	0
COc1ccc(-c2nc(SCC(=O)N3CCN(c4ccc(F)cc4)CC3)n[nH]2)cc1	-2	1	-1	0	-1
Cc1ccc(-n2c(CCc3ccccc3)n[nH]c2=S)cc1C	-2	-2	31*	0	0
CN1CCN(CCCNC(=O)c2ccc(/C=C3\Sc4ccccc4N(Cc4ccccc4F)C3=O)cc2)CC1	-9	-30*	0	19	0
COc1ccc(-c2nc(CN3CCC(C(=O)NCc4ccc(C)cc4)CC3)c(C)o2)cc1OC	-6	-31*	-4	0	0
COc1ccccc1N1CCN(S(=O)(=O)c2ccc3c(c2)n(C)c(=O)n3C)CC1	-4	-47*	-4	2	-2
CCOC(=O)c1cc(C)sc1/N=C/C1C(=O)CC(C)(C)CC1=O	-8	-6	-3	-2	0
O=C(COc1ccccc1)NCCS(=O)(=O)N1CCN(c2ccccc2)CC1	-9	-35*	0	0	0
COc1ccccc1CNS(=O)(=O)c1ccc2c(c1)N(C(C)=O)CCO2	2	-5	8	-1	0
Cc1cccc(OCC(=O)OC(C)C(=O)Nc2ccc(Cl)cn2)c1 (stereo unspecified)	0	19	8	3	0
Cc1nc2cc(NC(=O)c3ccc(S(=O)(=O)N(C)c4ccccc4)cc3)ccc2o1	-8	-16	-4	14	1
COc1ccc(C[C@H]2CN3C(=NC[C@@H]3C(C)C)N2C[C@H](C)NC(=O)c2ccc(C)c(Br)c2)cc1	-1	17	-5	-1	-1
COc1ccc(S(=O)(=O)N(CC(=O)Nc2ccccc2Br)Cc2ccccc2)cc1	0	15	1	44*	2
Clc1ccc(CN2CCN(c3ncccn3)CC2)c(Cl)c1	-4	-37*	-4	7	-1
CC(C)(C)NC(=O)CN1CCC(O)(c2ccc3c(c2)OCO3)CC1	-6	-7	-3	2	0
Clc1cccc(Oc2ncc(CN3CCOCC3)s2)c1	-12	-2	1	3	1
Cc1cccc2sc(N(CCCN(C)C)C(=O)CCc3ccccc3)nc12	-10	-24	16	22	5
Cc1ccc2ncc(C(=O)NCc3ccccc3Cl)c(=O)n2c1	-5	13	7	-1	0
CCC(C)n1c(=N)c(C#N)cc2c(=O)n3cccc(C)c3nc21 (stereo unspecified)	2	10	12	6	-1
O=[N+]([O-])c1ccc(-c2nc(Nc3cccc(O)c3)c3ccccc3n2)cc1	-9	-33*	-4	5	1
COc1cc2c(C(=O)NCCCN3CCN(c4cccc(Cl)c4)CC3)cn(C)c(=O)c2cc1OC	-5	10	3	-1	1
CCOc1ccc(NC(=O)c2ccc(F)c(S(=O)(=O)NCc3ccc4c(c3)OCO4)c2)cc1	0	-34*	0	4	-1
SMILES	D1 potentiator	D1 antag	TRHR enhancer	D1 agonist	TRHR ag
CCOCCCNC(=O)C1CCN(Cc2ccc(OCc3ccccc3)c(OC)c2)CC1	2	4	12	5	0
COn1c(-c2ccccc2)nc2ccc(Cl)cc21	-7	-65*	4	3	0
O=C(NN1C(=O)C2C3C=CC(C4CC34)C2C1=O)c1ccc(Cl)c(Cl)c1 (stereo unspecified)	0	-13	30*	1	1
O=C(Nc1cccc([N+](=O)[O-])c1)c1cnccn1	-2	-59*	12	4	-2
Cc1ccc(N=Cc2sc(O)c3ccccc23)cc1	16	-39*	5	302*	66*
O=C(NCc1ccco1)/C(=C/c1ccc(Br)cc1)NC(=O)c1ccco1	-2	2	-6	1	0
CC(=O)Nc1ccnc(-c2cccnc2)n1	0	-4	1	0	1
